Consider 15 compounds from PubChem BioAssay AID2158 (National Center for Advancing Translational Sciences (NCATS), 2009).

Inconclusive results are not listed. Values without a mark were called inactive. Calls of active or inactive are those of the source. The call rests on the fitted dose curve; in most records, active means well fitted inhibition curve with a large enough effect; inconclusive means small, poorly fitted or top-dose-only effect; inactive means no such curve, though single readings can be large or run the other way.
Potency means the concentration at half of the fitted maximal effect.

In this assay the target is Cruzipain (Trypanosoma cruzi) (UniProt P25779). Kind of assay: Confirmation qHTS Assay for Inhibitors of Cruzain. Further: nearly all actives have a fitted effect of over 40% in size.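 On activity change, negative = inhibition: plate controls were uninhibited enzyme control for no effect and buffer wells lacking enzyme for full effect.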 The following applies: purified cruzain, Z-FR-AMC fluorescence, 0.01% Triton. Put shortly: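 Reaction progress from the 60 s rise in AMC fluorescence (ex 360, em 450 nm) after adding 2 uM Z-FR-AMC. Before this, 1.5 nM cruzain sat 15 min at room temperature with compound in pH 5.5 acetate buffer with 5 mM DTT and 0.01% Triton X-100.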
Chain of Cruzipain (Trypanosoma cruzi) (P25779 123-467 limits assumed): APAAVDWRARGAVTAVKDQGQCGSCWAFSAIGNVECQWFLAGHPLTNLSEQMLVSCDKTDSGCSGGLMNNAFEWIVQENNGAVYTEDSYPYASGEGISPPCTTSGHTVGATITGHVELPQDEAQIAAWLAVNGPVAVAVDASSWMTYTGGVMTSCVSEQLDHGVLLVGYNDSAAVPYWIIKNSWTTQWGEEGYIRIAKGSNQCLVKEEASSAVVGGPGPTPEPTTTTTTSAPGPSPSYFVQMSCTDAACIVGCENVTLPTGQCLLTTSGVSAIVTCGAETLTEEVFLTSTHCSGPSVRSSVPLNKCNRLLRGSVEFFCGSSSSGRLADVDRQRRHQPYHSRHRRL
For orientation: Quantitative high-throughput screening tests each substance at several concentrations.
Regarding `Cc1cccc(C)c1OCCn1c(CCNC(=O)C2CCCCC2)nc2ccccc21`, the Potency was 1.12 µM (active).

Take `CCCCNC(=O)Cn1c(SCc2cccc(C)c2)nc2ccncc21`: the activity change, negative = inhibition was -22.6%.

On to `COc1ccc(C(F)(F)F)cc1NC(=O)C(OC(=O)CNC(=O)c1ccccc1)c1ccccc1` (stereo not given), for which the Potency was 14.1 µM (active). Turning to `Cc1ccc2[nH]c(=O)c(NC(N)=S)nc2c1`, the activity change, negative = inhibition was -16.5%.

As to `CC(C)COC(=O)c1nnsc1NC(=O)Nc1ccccc1`, the activity change, negative = inhibition is -3.71%. For `O=C(CNC(=O)c1ccncc1)OC(C(=O)Nc1cc(C(F)(F)F)ccc1Cl)c1ccccc1` (stereo not given), the Potency is 25.1 µM (active). As to `O=C(CNC(=O)c1ccccc1)OCC(=O)c1cccc2ccccc12`, the activity change, negative = inhibition is -21.8%.

As to `N#CN1CCC(NC(=O)c2ccc(F)cc2)CC1`, the activity change, negative = inhibition is 0.471%.

On to `O=C(Cc1ccccc1)NCC(=O)OCC(=O)c1ccc2ccccc2c1`, for which the activity change, negative = inhibition was -9.73%.

In the case of `CCn1cnc2c(Nc3ccc(CCC(=O)N=C(N)N)cc3)nc(C#N)nc21`, the Potency was 35.5 µM (active).

Consider `O=C(NCCc1nc2ccccc2n1CCOc1cccc2ccccc12)C1CCCCC1`, for which the activity change, negative = inhibition was -11.4%. For `C=CCNC(=O)c1ccc2nc(-c3ccco3)c(-c3ccco3)nc2c1`, the Potency was 15.8 µM (active). Regarding `O=C(NCCc1nc2ccccc2n1CCCOc1ccccc1)C1CCCCC1`, the Potency is 2.24 µM (active). As to `CCC(C)[C@@H](NC(=O)OC(C)(C)C)c1nnc(S(=O)(=O)Cc2cccc(C)c2)o1` (stereo not given in full), the Potency was 14.1 µM (active).

Turning to `CC(C)(C)OC(=O)Cc1nnc(C(C(=O)OCc2ccccc2)c2ccccc2)o1` (stereo not given), the activity change, negative = inhibition is -12.3%.
